V-ATPase pHluor = regulators of yeast V-ATPase proton pumping, primary screen, pHLuorin cytosolic pH fluorescence. 0.37% of 350,000 active. S. cerevisiae. response, % at 10 µM; in the data active = response mostly above about 7.3%, no sharp cut-off; inactive = mostly below about 5.4%; note: actives read high
HSV augment = enhancers of HSV replication in host cells, fold increase, host cell viability | 0.005% of 220,000 active | HSV replication augmentation in cells | maximum fold increase; in the data active = maximum fold increase above about 1.5; tested in PC3 cells
Cardio protect = cardioprotection against H2O2-induced cell death, primary screen, uHTS, H9c2 cells, ATPLite luminescence; 0.63% of 360,000 active; H9c2 cardiomyocytes, H2O2 injury protection, 2 h; protection from H2O2 cell death, % at 20 µM; AID 588492, 2011;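 active = compounds giving at least 50% protection of heart cells from peroxide-induced death in the single-dose screen, raw or plate-pattern-corrected value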
p-CIP stab down = p/CIP-EGFP fusion destabilizers, primary screen, fluorescence, F442A cells; Q05BA5; decrease of EGFP signal, % at 10 µM; 0.01% of 290,000 active; 16 h;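 active = EGFP signal decrease of at least 30% at 10 µM or well 3 SD below plate mean, unless failing retest; inactive = the rest, including hits failing retest or dose response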
CR mimetic SO = reduction of superoxide in aged yeast, primary screen, HTS | 0.18% of 330,000 active | S. cerevisiae aged cells, superoxide DHE fluorescence; stronger effect = lower value | superoxide response (% of plate mean), % at 10 µM | AID 2690, 2010;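 active = superoxide response under a set limit, about three screen SD below normal, cut at about 65% in these data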;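 note: yeast aged for seven days with compound at 30 °C before DHE staining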
beta cell repl = inducers of MIN6 beta-cell proliferation, primary screen, ATP luminescence, uHTS; MIN6 cells proliferation, ATPlite luminescence, 48 h; cells starved in 0.2% serum; 100% = growth in 10% serum; proliferation, % at 10 µM; 0.29% of 330,000 active; AID 2380, 2010;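 active = compounds whose signal lies at least 3.5 SD above the mean of all wells on their plate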
CR mimetic CP = superoxide lowering in aged yeast cells, confirmation, cherry picked compounds. 1% of 850 active. superoxide response (% of plate), % at 10 µM. shares compounds with CR mimetic SO. S. cerevisiae aging, superoxide DHE fluorescence; stronger effect = lower value;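 active = superoxide signal below 65% of the plate average of sample wells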;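 note: cells aged with compound for 7 days at 30 degrees C before staining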
DHE counter = DHE quenching or ROS scavenging interference in aged yeast, artefact control for yeast caloric restriction mimetic project, S. cerevisiae BY4741, flow cytometry. shares compounds with CR mimetic SO. DHE fluorescence; stronger effect = lower value. fluorescence response, % at 10 µM. 850 tested, under 10 active;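 active = fluorescence response below 15%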;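 note: lower means stronger quenching of DHE signal or ROS scavenging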
VATPase regulator = yeast V-ATPase proton pumping modulators, confirmation, S. cerevisiae, pH-sensitive GFP, second cherry-pick. shares compounds with V-ATPase pHluor. S. cerevisiae pHLuorin cytosolic pH, V-ATPase proton transport. response, % at 10 µM. 2% of 980 active; in the data active = response above about 24%
Hits are given with their value; – = inactive; · = no result given. The list is not random: actives were taken first. Their share in the collection is about 1.4%.

SMILES	V-ATPase pHluor	HSV augment	Cardio protect	p-CIP stab down	CR mimetic SO	beta cell repl	VATPase regulator	others
COc1ccc(N2C[C@H](CSC)[C@@H](CC(=O)Nc3ccccc3)C2=O)cc1	7.0	·	–	·	·	·	–
O=C(CCS(=O)(=O)c1ccc(F)cc1)Nc1nc(-c2ccccn2)cs1	–	·	–	–	–	–	·
CC(C)CNS(=O)(=O)c1ccc(CCC(=O)NCCC2=CCCCC2)cc1	–	–	–	–	–	–	·
COc1cccc(CNC(=O)Cc2ccc(OC)c(S(=O)(=O)N3CCOCC3)c2)c1	–	·	–	·	–	–	·
Cc1ccc(C(=O)NNC(=O)c2ccco2)cc1	17	–	–	–	–	–	–
CC(=O)NCCSC(=O)c1ccc(F)cc1	–	·	–	–	–	–	–
C=CCn1c(SCC(=O)Nc2cc(C)c(Cl)cc2OC)nnc1-c1ccco1	–	–	–	–	–	–	·	CR mimetic CP=–;DHE counter=–
OCCOCCOCCn1c2ccccc2c2ccccc21	–	–	–	–	–	–	·	CR mimetic CP=–;DHE counter=–
Cc1ccc(NC(=O)c2cc3ccccc3oc2=N)cc1	–	·	–	–	–	–	·
CCN(CC(=O)Nc1ccc(NC(C)=O)cc1)C(=O)c1ccccc1CCc1ccccc1	–	·	–	·	–	–	·
CC(C)N1CCc2c(sc(NC(=O)c3ccc(S(=O)(=O)N4CCc5ccccc54)cc3)c2C(N)=O)C1	–	–	–	–	–	–	·
CCOC(=O)NC(Nc1ccc(S(N)(=O)=O)cc1)(C(=O)OCC)C(F)(F)F (configuration not stated)	13	–	–	–	–	–	–
O=C(Nn1cnnc1)c1ccc(Cl)c(Cl)c1	–	·	–	–	–	–	·
CCOC(=O)Cn1c(=NC(=O)C2COc3ccccc3O2)sc2cc(S(N)(=O)=O)ccc21 (configuration not stated)	–	–	–	–	–	–	·
C=CCn1c(SCC(=O)Nc2cc(C)ccc2OC)nnc1-c1ccco1	11	–	–	–	–	–	–	CR mimetic CP=–;DHE counter=–
NC(=O)CCn1c2ccccc2c2ccccc21	–	–	–	–	–	–	·	CR mimetic CP=–;DHE counter=–
CCn1c2ccccc2c2cc(/C(C)=N/O)ccc21	–	·	–	–	–	–	·	CR mimetic CP=–;DHE counter=–
CN(C)S(=O)(=O)c1cccc(-n2sc3ccccc3c2=O)c1	–	–	–	–	–	–	·
O=C(Cn1c(CO)nc2ccccc21)NCCc1ccccc1	8.1	–	–	–	–	–	–
CCCNC(=O)COC(=O)CCC(=O)c1ccc(F)cc1	–	–	–	–	–	–	–
COc1ccc(Cl)cc1NC(=O)C(C)N1CCN(c2ccccn2)CC1 (configuration not stated)	–	·	–	–	–	–	·	CR mimetic CP=–;DHE counter=–
Cc1ccc(S(=O)(=O)NCC(=O)N2CCCCC2)cc1	11.6	–	–	–	–	–	–
CCn1c2ccccc2c2cc(N)ccc21	–	–	–	–	–	–	·	CR mimetic CP=–;DHE counter=–
O=C(NCCCN1CCN(CCCNC(=O)c2ccc(F)cc2)CC1)c1ccc(F)cc1	–	–	–	–	–	–	–
O=C(CN1CCN(c2ccccn2)CC1)Nc1ccc(OCc2ccccc2)cc1	–	·	–	–	–	–	·
SMILES	V-ATPase pHluor	HSV augment	Cardio protect	p-CIP stab down	CR mimetic SO	beta cell repl	VATPase regulator	others
CCOc1ccccc1NC(=O)C1CCCN(S(=O)(=O)c2ccc(-n3cnnn3)cc2)C1 (configuration not stated)	–	·	–	–	–	–	·
N#CC1=C(N)Oc2c(ccc3cccnc23)C1c1cccnc1 (configuration not stated)	9.7	·	83	–	–	–	–
CSCCC(NC(=O)c1cccc(C)c1)C(=O)OCC(=O)Nc1c(C)nn(-c2ccccc2)c1C (configuration not stated)	–	·	–	·	–	–	·
CC1CC(C)CN(S(=O)(=O)c2ccc(C(=O)Nc3nnc(C4CC4)o3)cc2)C1 (configuration not stated)	–	·	–	–	–	–	·	CR mimetic CP=–;DHE counter=–
CCOC(=O)/C(C#N)=C1\C(=O)N(Cc2ccccc2)c2ccccc21	10	–	–	–	–	–	–
O=C(Nc1ccc(F)cc1Cl)c1ccc2c(=O)n3c(nc2c1)CCC3	11	·	–	·	–	–	–
COc1ccc2cc(S(=O)(=O)N3CCN(C)CC3)ccc2c1	13	–	–	–	–	–	–
CSc1cccc(NS(=O)(=O)c2ccccc2)c1	–	–	–	–	–	–	·	CR mimetic CP=–;DHE counter=–
Cc1cc(OCC(=O)N(C)C2CCCCC2)cc(C)c1Cl	–	–	–	–	56	–	·	CR mimetic CP=–;DHE counter=–
Cc1ccc(-c2nc(C)sc2CC(=O)Nc2cccc(C)c2C)cc1	–	–	–	–	–	–	·
CN(CCC1CCOCC1)Cc1nc(Cc2ccccc2F)no1	11	–	–	–	–	–	–
C=CCn1c(O)c(N=NC(=O)OCC)c2ccccc21	–	–	–	–	–	–	–
CCOC(=O)Cc1csc(NC(=O)COc2ccccc2)n1	11	–	–	–	–	–	–
CCNC(=O)Nc1ccc(-n2nc(C)c(C(=O)OCC)c2C)nc1	–	–	–	–	–	–	·
Cc1ccc(O)c(C(=O)CC(=O)c2ccccc2Cl)c1	–	–	–	–	–	–	·
NC(=O)c1ccccc1NS(=O)(=O)c1ccccc1	–	–	–	–	–	–	·	CR mimetic CP=–;DHE counter=–
Cc1ccc2[nH]c(=O)c(CN(Cc3ccccc3Cl)C(=O)N3CCOCC3)cc2c1	16	–	–	–	–	–	–
CC1CCCCC1NC(=O)Cn1nnc2ccccc2c1=O (configuration not stated)	18	–	–	–	–	–	–
Cc1nc2cc(-c3ccccc3)[nH]n2c(=O)c1C	–	·	–	–	–	–	·	CR mimetic CP=–;DHE counter=–
O=C(N/N=C/c1ccc2c(c1)OCO2)c1ccc(NC(=O)c2ccc(F)cc2)cc1	–	·	–	–	–	–	·
O=C(CN1CCN(c2ccccn2)CC1)Nc1ccc(F)cc1	–	–	–	–	–	–	·	CR mimetic CP=–;DHE counter=–
O=C(CN1CCN(c2ccccn2)CC1)NC1CCCC1	–	–	–	–	–	–	·
O=S1(=O)N(Cc2ccccc2F)CCCN1Cc1c(F)cccc1Cl	9.6	·	–	–	–	–	–

Assay outcomes as filed in PubChem BioAssay.
